Common to all, as to assay: NCI-60 one-dose screen, 48 h (100 = growth as untreated, 0 = no growth, -100 = all killed)
Settings in all cases: 10 µM unless noted

Assay [1] deals with NCI-H23 lung.
In assay [2] the test system is NCI-H226 lung.
Assay [3] concerns NCI-H322M lung.
The subject of assay [4] is NCI-H460 lung.
The subject of assay [5] is HOP-92 NSCLC.
Assay [6] concerns NCI-H522 lung.
Assay [7] concerns A549/ATCC NSCLC.
In assay [8] the test system is 786-0 renal.
Assay [9] deals with COLO 205 colon.
Assay [10] deals with HOP-62 NSCLC.

The panel holds about 83,000 compounds, 20% with a hit somewhere; the sample as a whole holds those more often.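 Growth was measured after 48 h exposure to one concentration of compound in 96-well plates. Values under 10 count as active.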 A number with no mark means an inactive call. Calls of active or inactive are those of the source.

Turning to `CCOC(=O)CC(=O)OC`, the growth in assay [1] is 106%; in assay [2], 101%; in assay [3], 111%; in [4] it was 101%; in assay [5] it was 96.4%; in [6], 90.2%. The growth in assay [7], in [8] and in assay [9] was 101% each time.

As for `O=C1/C(=C/c2ccccc2)CN(C(=O)CCN2CCC(=NO)CC2)C/C1=C\c1ccccc1`, the growth in assay [1] was 1.59% (active); in [2] it was 104%; in assay [3], 34%; in [4], -32.2% (active); in assay [5] it was 77.6%; in assay [6], -61.4% (active). For the same molecule, the growth in assay [7] was 71.3%; in assay [8], -25.8% (active).

On to `COc1ccc2[nH]c(=O)c(/C=N/Nc3nc(-c4ccccc4)cs3)c(O)c2c1`, for which the growth was 89.7% in assay [1]; 66.6% in assay [2]; 18.2% in assay [3]; 43% in assay [10]; 46.6% in assay [4]; 94.7% in assay [5]. The values for the growth in assay [6], in [7] and in assay [9] were 80.1%, 57.3% and 106%, respectively.

`CCn1c2ccccc2c2cc(NC(=O)Nc3ccc([N+](=O)[O-])cc3C)ccc21`: the growth in assay [1] was 41.5%; in assay [2], 74.9%; in [3], 77.8%; in [4] it was 19.5%; in assay [5], 57.9%; in assay [6] it was 9.7% (active). Also, the growth in assay [7] is 31.5%; in [8], 38.9%; in [9] it was 29.9%.

In the case of `COc1cc(NC(=O)SC2=NCCS2)cc(OC)c1`, the growth in [1] is 95%; in [2], 98.7%; in [3] it was 110%; in assay [4], 101%; in [5], 84.7%; in [6], 86.4%. In addition, the growth in [7] was 101%; in assay [8], 101%; in assay [9], 109%.

On to `CCOC(=O)c1cc(C(=O)c2cc(OC)c(OC)c(OC)c2)n2c1ccc1ccccc12`, for which the growth was 50.2% in assay [1]; 64.7% in assay [2]; 43.1% in assay [3]; 14.9% in assay [4]; 39.1% in assay [5]; 2.76% (active) in assay [6]. In addition, the growth in assay [7] was 34.4%; in [9] it was -6.61% (active).

As for `COc1ccc(C(=O)N2NC(=O)/C(=C/c3cn(-c4ccccc4)nc3-c3ccccc3)N=C2c2ccccc2)cc1`, the growth in assay [1] is 97.3%; in assay [2], 102%; in assay [10], 115%; in assay [4], 106%; in assay [5], 100%; in assay [6] it was 95.9%. In addition, the growth was 91.6% in assay [7], 93% in assay [8] and 120% in assay [9].

For the molecule `Clc1cc2c(nn1)Nc1ccccc1S2`, the growth in [1] is 94.7%; in assay [2], 104%; in [10], 97.5%; in [4], 99.2%; in assay [5], 83.6%; in [6] it was 56.5%. The growth was 91.7% in [7], 99.3% in assay [8] and 116% in [9].

Consider `COc1ccc(C2C=C(c3ccc(Cl)cc3)N=C3SC=C(C)N32)c(Br)c1` (stereo unspecified), for which the growth is 50.1% in assay [1]; 59.5% in [2]; 30.5% in assay [10]; 13.4% in assay [4]; 95.6% in assay [5]; 23% in assay [6]. The growth in [7] is 36.9%; in [8], 47.2%; in [9], 18.6%.

Consider `COc1cc(Nc2ncccc2C(=O)NCc2cn(Cc3cccc(Oc4ccccc4)c3)nn2)cc(OC)c1`, for which the growth in assay [1] was 66.2%; in assay [2], 91.7%; in assay [10], 56.6%; in assay [4], 20.2%; in assay [5] it was 108%; in assay [6] it was 5.73% (active). For the same molecule, the results for the growth in assay [7], in assay [8] and in assay [9] were 38.6%, 51% and 38.3%, respectively.

With `CC12CCC3C4(C)COC(c5ccco5)OC4CCC3(C)C1CC(C1=CCOC1=O)O2` (stereo unspecified), the growth in assay [1] is 103%; in [2], 101%; in assay [10] it was 105%; in assay [4], 102%; in assay [5], 100%; in assay [6] it was 109%. For the same molecule, the growth was 107% in assay [7], 93.4% in assay [8] and 110% in assay [9].

Regarding `CCN1CCN(CC(=O)N2c3cccc4cccc(c34)N(C(=O)CN3CCN(CC)CC3)C2c2cn(-c3ccccc3)nc2-c2cccc([N+](=O)[O-])c2)CC1`, the growth was 13.7% in [1]; -28.3% (active) in [2]; 0.226% (active) in [10]; -37.9% (active) in assay [4]; 61.4% in [5]; -64.7% (active) in [6]. The growth in [7] was 12.9%; in assay [9], -66.9% (active).

Regarding `COc1cc(C(=O)/C=C/c2ccc3nc(-c4cc(F)cc(F)c4)sc3c2)cc(OC)c1OC`, the growth in [1] is 99.3%; in assay [2], 120%; in assay [10] it was 92.3%; in assay [4], 110%; in [5] it was 83.4%; in [6], 97.4%. Further, the growth in assay [7] was 94.2%; in assay [8], 93.4%.

Regarding `COc1ccc(Nc2ncccc2C(=O)NCc2cn(Cc3cccc(Oc4ccccc4)c3)nn2)c(OC)c1`, the growth was 37.5% in [1]; 73.5% in [2]; 41.7% in assay [10]; 7.15% (active) in assay [4]; 62% in assay [5]; 11.6% in assay [6]. Also, the results for the growth in [7], in [8] and in [9] were 39%, 34% and 4.54% (active), respectively.

With `CC(C)CC1NC(C)(C)CO1` (stereo unspecified), the growth was 105% in assay [1]; 107% in assay [2]; 95.9% in assay [10]; 107% in assay [4]; 98% in assay [5]; 89.8% in assay [6]. In addition, the growth was 103% in assay [7], 109% in [8] and 108% in [9].

`Fc1ccc(-c2nc(-c3nc4ncccc4[nH]3)cc3c2[nH]c2ccccc23)cc1F`: the growth in assay [1] was 67.2%; in assay [2] it was 88.5%; in assay [10], 78.6%; in assay [4] it was 91.1%; in assay [5], 70.2%; in assay [6], 58.3%. In addition, the growth is 59% in assay [7], 95.2% in assay [8] and 96.9% in [9].

As for `C/C=C/C1=CN2C(=O)c3cc(OC4OC(C)C(NC)C(C)(O)C4O)c(C)cc3N=C[C@@H]2C1` (stereo partly specified), the growth was -31.7% (active) in [1]; 6.1% (active) in assay [2]; -18.4% (active) in [4]; 2.06% (active) in assay [5]; -12.7% (active) in assay [6]; 7.17% (active) in assay [7]. The values for the growth in assay [8] and in assay [9] were 0.564% (active) and -42.4% (active), respectively.

For `CC(C)(C)n1cc(-c2ccnc(NCCCNS(=O)(=O)c3ccc(Br)cc3)c2)c(-c2cccc(O)c2)n1`, the growth in [1] was 47.1%; in assay [2], 40.4%; in assay [10] it was 46.8%; in assay [4], -21.2% (active); in assay [5], 48.4%; in assay [6], 13.5%. Moreover, the growth in assay [7] is 24.1%; in [8] it was -2.1% (active); in [9], -62.6% (active).

Turning to `C=C1C(=O)O[C@H]2[C@H]1CC/C(Cn1cc(-c3cccc(Cl)c3)nn1)=C\CC[C@@]1(C)O[C@@H]21`, the growth in [1] is -35% (active); in assay [2] it was -57.9% (active); in assay [10], -38.4% (active); in assay [4], 16.6%; in assay [5], -73.2% (active); in assay [6], -74.4% (active). Further, the figures for the growth in assay [7], in [8] and in assay [9] were 31%, -83.9% (active) and -79.5% (active), respectively.

The record behind these values is PubChem BioAssay (NCI).
